Screens deposited in PubChem by The Scripps Research Institute Molecular Screening Center.
TEAD-YAP block: TEAD-YAP interaction inhibition; HEK-TIYL cells, TEAD-Gal4/YAP UAS-luciferase luminescence; inhibition, % at 9.12 µM; 640,000 compounds, 1.4% hits; AID 1259422; in the data active means inhibition above about 32%;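 further: 0% = median of test compound wells and 100% = reference inhibitor wells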
GPR151 activ: activators of human GPR151. AID 1508602. Q8TDV0. 650,000 compounds, 1% hits. PathHunter beta-arrestin GPR151 cells, luminescence. activation, % at 11.2 µM; in the data active means activation above about 4.9%;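 further: 0% = median of compound wells and 100% = cells with positive control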
FBW7 act: human FBW7 E3 ligase activation, primary screen. Q969H0. AlphaScreen FBW7–phospho-cyclin E peptide binding, activator screen. normalized activity (activation), % at 26.1 µM. 650,000 compounds, 0.13% hits. AID 1259310; in the data active means normalized activity above about 1.9%;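 further: purified mutant Fbw7 with reduced substrate affinity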
Target sequence (Q969H0 whole entry, looked up): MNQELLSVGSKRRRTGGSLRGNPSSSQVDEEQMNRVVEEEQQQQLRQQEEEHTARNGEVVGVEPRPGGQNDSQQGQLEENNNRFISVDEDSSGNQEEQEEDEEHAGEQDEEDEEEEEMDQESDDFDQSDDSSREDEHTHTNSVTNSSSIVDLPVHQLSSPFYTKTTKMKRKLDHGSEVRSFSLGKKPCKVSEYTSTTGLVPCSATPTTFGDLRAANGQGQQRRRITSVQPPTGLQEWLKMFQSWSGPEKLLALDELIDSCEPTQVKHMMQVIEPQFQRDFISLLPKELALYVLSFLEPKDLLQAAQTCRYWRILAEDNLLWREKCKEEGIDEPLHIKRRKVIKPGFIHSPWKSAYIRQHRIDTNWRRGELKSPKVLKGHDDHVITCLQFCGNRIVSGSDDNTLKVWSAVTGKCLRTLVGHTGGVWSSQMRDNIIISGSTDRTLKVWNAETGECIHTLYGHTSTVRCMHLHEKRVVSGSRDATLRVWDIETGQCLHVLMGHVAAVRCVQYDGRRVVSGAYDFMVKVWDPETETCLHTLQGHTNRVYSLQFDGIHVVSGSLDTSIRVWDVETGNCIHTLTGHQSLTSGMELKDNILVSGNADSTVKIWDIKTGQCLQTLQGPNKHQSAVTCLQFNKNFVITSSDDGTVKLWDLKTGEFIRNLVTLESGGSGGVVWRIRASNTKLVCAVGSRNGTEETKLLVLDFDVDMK
MITF inh: inhibitors of human MITF. inhibition, % at 2.6 µM. AlphaScreen MITF homodimerization, bead proximity signal. O75030. AID 1259374. 650,000 compounds, 0.91% hits; in the data active means inhibition above about 50%;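 further: 0% = vehicle wells with protein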
The depositor's hits bear a star. A selection: hits, their analogues and other compounds. The true share with any hit is near 3.5%.

SMILES | TEAD-YAP block | GPR151 activ | FBW7 act | MITF inh
C=CCSc1nnc(C2CCCN(C/C(C)=C/C)C2)n1C (stereo not drawn) | -0.2 | -0.4 | 0.2 | 0.0
COc1ccc(Cl)cc1NC(=O)Cn1nc2n(C)c3ccccc3n2c(=O)c1=O | 3.6 | -0.4 | 0.5 | -1.1
CCNC(=O)N1CCCC(c2nnc(-c3ccccc3F)s2)C1 (stereo not drawn) | 38.2* | -4.6 | -0.2 | -5.4
c1ccc(-c2nnc3ccc(SCc4cccnc4)nn23)cc1 | 5.4 | 0.4 | -0.2 | -1.1
O=C1c2ccccc2C(=O)C1(Nc1ccc(OCc2ccccc2Cl)cc1)c1ccccc1 | 32.4* | -0.4 | 0.4 | 14.3
C=CCn1c(SCc2ccccc2Cl)nc2c1c(=O)[nH]c(=O)n2C | 53.3* | -0.3 | 0.2 | 8.7
Cc1ccc(CNC(=O)c2nnn(Cc3ccc(Br)cc3F)c2N)cc1 | -8.5 | 0.1 | 0.0 | -3.8
Cc1ccccc1OCC(=O)Nc1nccs1 | 49.7* | -9.7 | 0.0 | 2.9
COc1cc(NC(=O)c2cnc(N3CCN(c4ccccn4)CC3)s2)cc(OC)c1OC | 40.6* | 3.1 | 0.0 | 2.0
COCCNc1ccnc2c(-c3cccc(C(=O)O)c3)cnn12 | 98.6* | 0.8 | -0.4 | -1.7
O=C(NC1CCCCC1)C(=S)NC1CCCC1 | -54.7 | -0.7 | 0.9 | 10.5
CC1=C(C(=O)OCC(C)C)C(c2ccccc2F)C2=C(CC(c3cccs3)CC2=O)N1 (stereo not drawn) | 32.5* | -2.1 | 0.2 | 4.5
CCOC(=O)C1=C(C)NC2=C(C(=O)CC(C)(C)C2)C1c1cccc(OC)c1O (stereo not drawn) | 10.9 | -1.0 | 1.9* | 3.6
Cc1sc2nc(C3CCCN(C(=O)C(C)(C)C)C3)[nH]c(=O)c2c1C (stereo not drawn) | 91.6* | 0.0 | 0.0 | -0.1
CCOc1ccc(NC(=O)c2ncn[nH]2)cc1 | 39.4* | -0.1 | -0.1 | -0.3
Cc1ccc2nc(NCc3ccc(C(=O)O)cc3)c3nncn3c2c1 | -4.4 | 2.5 | -0.1 | -5.0
CCOC(=O)/C=C/C(=O)Nc1sc(C)c(C)c1C(N)=O | 11.1 | 0.4 | 0.1 | 15.0
CC(=O)c1ccc2c(c1)C1C=CCC1C(c1ccccc1)N2 (stereo not drawn) | -9.5 | 2.3 | -0.2 | 8.1
COc1ccccc1C(=O)Nc1ccc2nc(SC(C)c3ccccc3)sc2c1 (stereo not drawn) | 53.9* | 2.6 | -0.1 | -3.7
FC1(F)Oc2ccc(Nc3nccc(-c4cncc(N5CCOCC5)c4)n3)cc2O1 | -2.6 | -1.8 | 0.5 | 22.5
O=C(COC(=O)c1ccccc1Cl)Nc1ccccc1N1CCOCC1 | 6.2 | 0.1 | 0.1 | -5.1
COc1ccc(-c2cnc(NCCCO)nc2)cc1 | -14.3 | -1.7 | 0.1 | 4.0
CCn1nc(CN)c2ccccc2c1=O | 43.0* | 0.6 | 0.2 | 0.4
O=C(CSc1nccc(=O)[nH]1)Nc1ccccc1 | -0.7 | -0.5 | 0.0 | -2.7
O=C(Nc1cnn(C23CC4CC(CC(C4)C2)C3)c1)c1cnn2cccnc12 | 58.0* | 0.1 | -0.1 | 3.6
SMILES | TEAD-YAP block | GPR151 activ | FBW7 act | MITF inh
COc1ccccc1C(=O)O/N=C(\N)Cc1ccc(Cl)cc1Cl | -11.9 | -0.7 | 0.3 | -10.6
CC(C)n1cnc2c(NCc3nc4ccccc4[nH]3)nc(Nc3ccc4ncccc4c3)nc21 | 40.5* | -1.5 | -0.1 | 12.9
CC(NC(=O)Cn1cc(NC(=O)c2ccco2)cn1)c1nc(-c2ccccc2)no1 (stereo not drawn) | 2.3 | 1.7 | 0.0 | 6.8
Cc1cc(Nc2ccc(N3CCOCC3)cc2)nc(N2CCc3ccccc3C2)n1 | 40.8* | 2.2 | -0.3 | 19.1
CCOC(=O)CSC1=C(C#N)C(c2ccco2)CC(=O)N1 (stereo not drawn) | 55.4* | -0.1 | -0.1 | 0.9
Cc1ccc(N/C=C/C(=O)c2cccs2)cc1 | 81.4* | 0.7 | -0.3 | 36.6
CCCOc1ccc(/C(O)=C2/C(=O)C(=O)N(CCCN3CCOCC3)C2c2ccc(C(C)(C)C)cc2)c(C)c1 (stereo not drawn) | -0.7 | 2.9 | 0.0 | 7.3
CN(C)c1ccc(/C=C(\C(N)=O)c2nc3ccccc3[nH]2)cc1 | 83.1* | -3.1 | 0.1 | -7.3
CCCCS/C(=C(/C#N)C(N)=O)c1cc2c([nH]1)CCCC2 | 8.4 | -0.4 | 0.1 | 7.5
COc1cc(NC(=O)Cn2nnc(-c3ccc(C)cc3-n3cnnn3)n2)cc(OC)c1 | -0.7 | -0.7 | -0.2 | 0.6
CCCNS(=O)(=O)c1ccc(F)c(C(=O)Nc2cc(C)ccc2OC)c1 | -2.1 | 0.1 | -0.1 | -3.2
Nc1nonc1C(=O)N/N=C/c1ccc(O)cc1O | 9.1 | -6.8 | -0.6 | 94.4*
COc1ccc(C2=N/C(=C\c3cccnc3)C(=O)O2)c(Cl)c1 | 0.9 | -0.8 | 0.1 | -17.5
COc1cc(/C=C(\C#N)C(=O)NC2CCS(=O)(=O)C2)cc(Br)c1O (stereo not drawn) | 0.5 | -1.8 | 0.0 | -3.1
CS(=O)(=O)c1cccc(-c2ccnc(Nc3ccc(-n4cnc(N5CCC(O)CC5)n4)cc3)n2)c1 | 41.7* | -0.6 | -0.1 | 4.5
Cc1cncc(NC(=O)c2cc(N3CCOCC3)cc(-n3cc(NC(=O)Cc4ccccc4)cn3)c2)c1 | 39.9* | -0.4 | 0.1 | 17.3
CCOc1ccccc1NS(=O)(=O)c1ccc(Br)c(OC)c1 | 4.8 | -0.4 | 0.0 | -9.0
CC(=O)Nc1ccc(Nc2nc(Nc3ccc(N4CCOCC4)cc3)nc3c2ncn3-c2ccsc2)cc1 | 38.0* | -0.6 | -0.1 | 19.3
CCN1/C(=C/c2ccc3cc(C)ccc3[n+]2C)Sc2ccccc21 | 75.8* | 1.9 | -0.3 | 23.1
O=c1c(-c2ccc(O)cc2)coc2cc(OC3OC(CO)C(O)C(O)C3O)cc(O)c12 (stereo not drawn) | 14.7 | 0.2 | -0.2 | -12.1
CCOc1ccc(NC(=O)C(=O)NCCCN)cc1 | 76.3* | -1.4 | -0.1 | -4.0
COc1ccc(-c2nc(Nc3ccc(N4CCOCC4)cc3)c3ncn(-c4ccsc4)c3n2)cc1 | 38.3* | 1.7 | 0.4 | 3.1
CCOc1ccccc1C(=O)Nc1c2c(nn1C(C)(C)C)CS(=O)C2 (stereo not drawn) | 1.1 | 1.8 | 0.1 | 7.2
O=C(Oc1cc(O)cc2c1C[C@@H](OC(=O)c1cc(O)c(O)c(O)c1)[C@@H](c1cc(O)c(O)c(O)c1)O2)c1cc(O)c(O)c(O)c1 | -1.7 | -1.0 | 0.1 | 62.3*
CCC(CO)Nc1ccc2ncc(-c3ccccc3Cl)n2n1 (stereo not drawn) | -5.6 | -0.4 | -0.5 | -19.6
SMILES | TEAD-YAP block | GPR151 activ | FBW7 act | MITF inh
O=C(CCN1CCN(c2ccccc2)CC1)N/N=C/c1ccc(O)c(O)c1O | 3.8 | 1.3 | -0.6 | 70.0*
COc1ccc(N=C2NC(=O)/C(=C/c3c(OC)ccc4ccccc34)S2)cc1 | 36.2* | -0.8 | 0.0 | -2.4
Cc1ccc(-c2cccc3ccc(N4CCN(S(C)(=O)=O)CC4)nc23)cc1 | 1.1 | -1.7 | 0.1 | 2.0
O=C(NCCc1cccs1)c1cc(CCc2ccccc2)no1 | -56.7 | 1.5 | -0.2 | -21.4
COc1ccc(-c2ccc(C)c(NC(=O)c3c(OC)cccc3OC)c2)nn1 | 3.7 | 0.7 | 0.5 | 20.5
O=C1CCCN1c1ccc(S(=O)(=O)Oc2cccc([N+](=O)[O-])c2)cc1 | 52.0* | -0.8 | -0.1 | -1.8
Cc1cncc2cccc(NC3CCN(C(=O)Cc4ccc(Br)cc4)C3)c12 (stereo not drawn) | -1.1 | 0.9 | -0.3 | 15.7
Cc1sc2nc(-c3ccccc3Cl)n(CC(=O)c3ccc(Br)cc3)c(=O)c2c1C | -10.6 | 0.2 | -0.1 | -7.3
COc1ccc2nc(NC(=O)c3sc4nc(C)ccc4c3N)sc2c1 | 39.0* | -1.1 | 0.0 | -2.3
COc1cccc(NC(=O)CCCn2c(=S)[nH]c3ccccc3c2=O)c1 | 1.5 | 0.2 | 0.0 | 6.9
